Results filed as inconclusive are left out. Values without a mark were called inactive. Activity calls are given as the source filed them. Calls come from the whole dose curve; as a rule, active = well fitted activation curve with a large enough effect; inconclusive = small, poorly fitted or top-dose-only effect; inactive = no such curve, though single readings can be large or run the other way.
Potency is the fitted concentration of half-maximal effect.

The target of the test is Cellular tumor antigen p53 (Homo sapiens) (UniProt P04637). Nature of the test: Primary qHTS for small molecule compounds that upregulate eGFP-tagged delta133p53alpha (in N-terminal) cells. (AID 2060322).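 For activation: series mostly up to about 56 µM; 0% = DMSO vehicle and 100% = reference activator.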 Note: nearly all actives have a fitted effect of over 75% in size. To be noted: NCI-H358 eGFP-delta133p53alpha fluorescence, 24 h; activation: active compounds read high. In outline: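 NCI-H358 cells pre-induced 24 h with 10 ng/ml doxycycline to express N-terminal eGFP-delta133p53alpha, then dosed 24 h at 37C without doxycycline; fixed, Hoechst-stained, GFP intensity by laser scanning cytometry, normalized to DMSO (0%) and 57.5 uM 5-azacytidine (100%).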
Cellular tumor antigen p53 (Homo sapiens), sequence (P04637 whole entry, looked up): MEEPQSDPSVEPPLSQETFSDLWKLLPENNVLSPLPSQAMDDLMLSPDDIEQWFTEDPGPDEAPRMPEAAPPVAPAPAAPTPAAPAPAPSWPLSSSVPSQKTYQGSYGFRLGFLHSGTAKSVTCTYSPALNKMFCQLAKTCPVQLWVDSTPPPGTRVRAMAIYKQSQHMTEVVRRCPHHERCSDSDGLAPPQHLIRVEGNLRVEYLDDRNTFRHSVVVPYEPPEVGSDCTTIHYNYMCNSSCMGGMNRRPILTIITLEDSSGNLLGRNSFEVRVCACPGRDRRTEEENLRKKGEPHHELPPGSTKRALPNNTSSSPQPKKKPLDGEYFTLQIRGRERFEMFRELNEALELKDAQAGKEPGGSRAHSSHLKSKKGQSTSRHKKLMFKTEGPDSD
Background: qHTS replaces the single test concentration by a dilution series.
On to `CCOC(=O)[C@H]1O[C@H]1C(=O)N[C@@H](CC(C)C)C(=O)NCCC(C)C`, for which the activation was 17.3%. On the same count and under the same terms, with `O=C1O[C@H](CO)[C@@H](O)[C@H](O)[C@H]1O` the figure was 6.69%; with `CCCCOC(=O)c1ccc(O)cc1`, -13%; with `CCCCCC(N)=O`, -17.5%. The same measure, in the same setting: with `CCCSc1ccc2nc(NC(=O)OC)[nH]c2c1` the figure was 6.69%; with `Cc1ncc(Cl)cc1NCc1ccc(C(=O)N[C@@H](CC2CCCC2)C(=O)NC2CC2)s1`, -39.1%. In the case of `O=C(Cn1ccnc1[N+](=O)[O-])NCc1ccccc1`, the activation was -10.9%. With `O=C(Nc1cccc2c(=O)cc(-c3nn[nH]n3)oc12)c1ccc(OCCCCc2ccccc2)cc1`, the activation was -4.79%. As to `Cc1cccc(C)c1NC(=O)CC12CCCN1CCC2`, the activation is 5.86%. Same read-out and setting: with `O=C1c2c(O)cc(O)cc2O[C@H](c2cc(O)c(O)c(O)c2)[C@H]1O` the figure was -0.847%.

Take `C[C@H]1[C@H](O)O[C@@H]2O[C@@]3(C)CC[C@@H]4[C@H](C)CC[C@@H]1[C@@]24OO3`: the Potency was 21.7 µM (active). As for `COc1cc(O)cc(O)c1`, the activation is -1.67%. Still for that read-out and setting: with `CCCCCCCCCCCCCCCCCCO` the figure was 3.35%; with `CN1CCCCC1CCN1c2ccccc2Sc2ccc(S(C)=O)cc21` (stereo unspecified), -3.95%. The same measure, in the same setting: with `CN1Cc2cc(C(=O)N3CCC(C4CCNCC4)CC3)ccc2N[C@@H](CC(=O)O)C1=O` the figure was 20.1%. Still for that read-out and setting: with `CN1CCN(C(=O)C2CCCCC2)CC1` the figure was -11.7%. `Cc1ccc2c(c1)c1c3n2CCNC3CCC1` (stereo unspecified): the activation is -0.837%. On the same count and under the same terms, with `CC(C)N(CCCNC(=O)Nc1ccc(C(C)(C)C)cc1)C[C@H]1O[C@@H](n2cc(Br)c3c(N)ncnc32)[C@H](O)[C@H]1O` the figure was -20.1%; with `COc1ccc(C(=O)N2CCN(CC(=O)N3CCOCC3)CC2)cc1`, 3.95%.

With `CC1(C)[C@@H](OC(=O)CCC(=O)O)CC[C@]2(C)[C@H]3C(=O)C=C4[C@@H]5C[C@@](C)(C(=O)O)CC[C@]5(C)CC[C@@]4(C)[C@]3(C)CC[C@@H]12`, the activation is 0.565%.

Consider `O=C(CCCl)NCc1ccccc1`, for which the activation was -0.565%. Regarding `Cc1[nH]c(C=C2C(=O)Nc3ccc(S(=O)(=O)N(C)c4cccc(Cl)c4)cc32)c(C)c1C(=O)N1CCN(C)CC1`, the Potency is 6.11 µM (active).

Take `NNc1nnc(NN)c2ccccc12`: the activation is -35.1%.

In the case of `C[C@H](Cn1cnc2c(N)ncnc21)OCP(=O)(O)O`, the activation is 61.4%. The same measure, in the same setting: with `NC(=O)C1(N2CCCCC2)CCN(CCCN2c3ccccc3CCc3ccc(Cl)cc32)CC1` the figure was 3.35%. As to `NC(=O)CC[C@@H]1NC(=O)[C@H](Cc2ccccc2)NC(=O)[C@H](Cc2ccc(O)cc2)NC(=O)CCSSC[C@@H](C(=O)N2CCC[C@H]2C(=O)N[C@@H](CCCN=C(N)N)C(=O)NCC(N)=O)NC(=O)[C@H](CC(N)=O)NC1=O`, the activation was -3.35%.

The values are drawn from PubChem BioAssay (NCATS).
